In PubChem BioAssay AID1220 (Sanford-Burnham Center for Chemical Genomics, 2008):
Screen size: about 190,000 compounds; about 1,300 (0.68%) were called active. No stated cut-off is given here; in the data, active means inhibition above about 50%; inactive means the rest. Shown is part of a subset that was picked to be rich in actives.

Each molecule was assayed against Mannose-6-phosphate isomerase (Homo sapiens) (UniProt P34949) (assay: MPI inhibition at elevated mannose 6-phosphate – biochemical, fluorescence intensity, high mannose 6-phosphate, primary screen (AID 1220)). Details: recombinant PMI enzyme, coupled fluorescence intensity; at 20 µM; stronger effect = higher value.
Chain of Mannose-6-phosphate isomerase (Homo sapiens) (P34949 whole entry, looked up): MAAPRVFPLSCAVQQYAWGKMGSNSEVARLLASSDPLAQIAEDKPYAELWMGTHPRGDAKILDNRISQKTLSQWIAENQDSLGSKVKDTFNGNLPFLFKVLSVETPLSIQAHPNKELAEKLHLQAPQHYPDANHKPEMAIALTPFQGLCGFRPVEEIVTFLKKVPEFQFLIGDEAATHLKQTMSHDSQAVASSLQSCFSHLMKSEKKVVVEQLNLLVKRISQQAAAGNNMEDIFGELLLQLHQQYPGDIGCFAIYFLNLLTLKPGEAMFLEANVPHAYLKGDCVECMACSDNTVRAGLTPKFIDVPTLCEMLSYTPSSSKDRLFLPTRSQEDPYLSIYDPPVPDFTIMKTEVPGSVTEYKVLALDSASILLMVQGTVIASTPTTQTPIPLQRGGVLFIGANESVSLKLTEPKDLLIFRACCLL

inhibition, active:
Cc1cc(N2CCOCC2)nc2ccc(NC(=S)N3CCN(c4ccccc4)CC3)cc12 52.5%, COc1ccc(CCNC(=O)CS(=O)(=O)c2cn(CC(=O)N3CCOCC3)c3ccccc23)cc1OC 51.4%, Cn1c2c(c(=O)n(C)c1=O)[C@@]1(C(=O)Nc3ccccc31)C(C#N)=C(N)O2 54.6%, O=C(CCc1ccccc1)NNc1cc(N2CCCCC2)nc(N2CCCCC2)n1 53.4%, Cc1ccc(C2CC(=O)N3CN(Cc4ccco4)CSC3=C2C#N)cc1 (stereo not drawn) 62.6%, COc1cc(CNc2ccc(N3CCCC3)cc2)ccc1OCc1ccccc1F 55.7%, COc1ccccc1-n1c(C)c2c(OC)cccc(=O)c2c1C 54.7%, ONc1cccnc1-n1nc(C(F)(F)F)cc1C(F)(F)F 67.9%, Nc1cnccc1C(=O)O 63.7%, Cn1ncc(N=Cc2c(O)ccc3ccccc23)c1C(=O)Nc1cccc(Cl)c1 64%, Cn1cc(S(=O)(=O)CC(=O)Nc2ccc3c(c2)OCCO3)c2ccccc21 50.9%, CCOc1ccc(NC(=S)N(CCN2CCOCC2)Cc2cc3cc4c(cc3[nH]c2=O)OCO4)cc1 61.3%, CN(C)c1ccc(Cl)cc1N 53.2%, COc1cc(C2C3=C(Nc4ncnn42)c2ccccc2CC3)cc(OC)c1OC (stereo not drawn) 51.9%, CCOC(=O)c1c(NC(=O)CN2C(=O)c3ccccc3C2=O)sc(Cc2ccc3c(c2)OCO3)c1C 51.5%, N#Cc1ccsc1NC(=O)CN1CCN(c2ccc(O)cc2)CC1 54.7%, Nn1cnnc1N/N=C/c1ccc(Cl)c([N+](=O)[O-])c1 60.2%, C/C(CC(=O)Nc1cccc(Cl)c1Cl)=N\NC(=O)c1ccccc1Br 50.8%

inhibition, inactive:
O=Cc1ccc2noc(-c3ccc(F)cc3)c2c1 -86.8%, COc1ccc2nc(N)sc2c1 -1.6%, CCCNC(=O)NCCc1c(C)[nH]c2ccccc12 0.4%, Cc1c(C(=O)Nc2ccccc2)sc2nc[nH]c(=O)c12 8.6%, Cc1c2c(c(C)n1C)C(C(=O)NC1CCCCC1)N(Cc1ccccc1)C2=O (stereo not drawn) -4.7%, CC(C)CNC(=O)CSc1nc2scc(-c3ccccc3)c2c(=O)[nH]1 -14.2%, Cc1ccc(NCCC(=O)c2cccs2)cc1Cl 18.9%, O=C1S/C(=C/c2ccc(N3CCOCC3)o2)C(=O)N1Cc1c(F)cccc1Cl 5.6%, O=C1C(Cl)=C(NCCCO)C(=O)c2ccccc21 2.8%, NC(=S)N/N=C\c1c2ccccc2cc2ccccc12 -132%, O=C1c2ccccc2C(=O)N1CCSc1ncn[nH]1 -12%, O=C1C2C3C=CC(C3)C2C(=O)N1CNc1ccccc1 (stereo not drawn) -1%, Fc1ccc(C2CCCCN2Cc2nc(CC3CC3)no2)cc1 (stereo not drawn) 1.9%, CCOc1ccc(-c2nc(C#N)c(NCC(C)C)o2)cc1 -0.5%, COCCN1C(=O)/C(=C/c2ccc(OCc3ccc(C(=O)O)cc3)c(OC)c2)SC1=Nc1ccccc1 5.1%, COc1ccc(N2C(=O)N(Cc3cccc(F)c3)c3ccccc3S2(=O)=O)cc1 0.3%, O=C(NC(=S)Nc1cccc2ncccc12)c1ccccc1 30.3%, Cc1ccc(C)c2nc3sc(C(=O)N4CCOCC4)c(N)c3cc12 2.2%, Cc1cc(C)c2c(N)c3cccc(C)c3nc2n1 5.4%, O=C1c2ccccc2C(=O)c2c1oc(C(F)(F)F)c2C(=O)c1ccccc1 -32.9%, CCOc1ccc(-c2csc(N)c2C(=O)OC)cc1 19.4%, NC(=O)C1(N2CCCCC2)CCN(CC(=O)Nc2cc(Cl)ccc2Cl)CC1 7.2%, Cc1nn(C)c(C)c1CS(=O)(=O)c1ccccc1 2.6%, Cc1ccc(NC(=S)Nc2ccc3cn[nH]c3c2)cc1C 15.4%, Clc1cccc(-c2nnc3sc(-c4ccc5c(c4)OCO5)nn23)c1 6%, O=C(CSc1ncn(-c2ccccc2)n1)Nc1nncs1 5.2%, Cc1ccc(C)c(S(=O)(=O)N2CCN(Cc3ccc(O)c4ncccc34)CC2)c1 19.7%, O=C(C[n+]1ccccc1)N/N=C/c1cccs1 -14%, CN1CCc2c(sc3c2C(=O)NC(c2ccccc2)N3)C1 (stereo not drawn) 33%, CCn1cc(C(=O)NCCCN2CCN(C)CC2)c(=O)c2cc(S(=O)(=O)N3CCc4ccccc4C3)ccc21 -2.9%, CCc1ccc(NCc2cc3c(C)nn(-c4ccccc4)c3[nH]c2=O)cc1 8.8%, CC(=O)NC(=S)Nc1ccc(S(=O)(=O)N2CCOCC2)cc1 -4.7%, Cc1cc(NC(=O)NC2(C(F)(F)F)Oc3ccc(Cl)cc3O2)no1 (stereo not drawn) 12.7%, COc1ccccc1NC(=S)NNC(=S)Nc1ccc(OC(F)F)cc1 5.4%, CCN=c1scc(C)n1/N=C/c1cc(Br)c(O)c(Br)c1 -6.2%, COc1ccc(C(=O)N/N=C/c2c(CO)cnc(C)c2O)cc1 -36.3%, Cc1cc(C)c2cc(CNC3CCCC3)c(Cl)nc2c1 3.4%, CCCn1c(C)cc(C)c(C#N)c1=O -3.4%, CCNc1cc(N2CCCC2)ccc1[N+](=O)[O-] 32.8%, Nc1ccc(-c2ccc(N)c([N+](=O)[O-])c2)cc1[N+](=O)[O-] -2.3%, COc1cccc(C(=O)Nc2ccc3c(c2)C(=O)N(CCC(=O)O)C3=O)c1 3.7%, N#CC1=C(N)C(C#N)(C#N)C(c2ccc[nH]2)C2CCCC=C12 (stereo not drawn) 35.1%, O=C(O)/C=C/C(=O)N1CCN(c2ccccc2F)CC1 2.7%, COc1cc(OC)cc(C(=O)NCC2CCCO2)c1 (stereo not drawn) 12.6%, C=CCc1cccc(/C=N/c2ncccc2O)c1O 34.3%, COc1cccc(/C=N/NC(=O)C(=O)N/N=C/c2cccc(OC)c2O)c1O -27.8%, COc1ccc(-n2c(C)cc(/C=N/Nc3nnc(C)n3N)c2C)cc1 -12.8%, Cc1cc(C(=O)CSCCCn2c(=O)[nH]c3ccccc32)c(C)n1C -21.9%, CCC(=O)Nc1nc2c(s1)COc1ccccc1-2 6.3%, CSc1ccc(C2NC(=O)c3c(sc4c3CCN(C)C4)N2)cc1 (stereo not drawn) 17%, COc1cccc(=O)c2c(C)n(-c3cc(C)cc(C)c3)c(C)c12 29.9%, COc1ccc(-n2cc(CNCCCn3ccnc3)c(-c3ccccc3Cl)n2)cc1 1.9%, CCn1c(CSc2nc3ccccc3s2)nnc1SCC(N)=O 1.7%, O=C(CCN1CCOCC1)c1ccc(Cl)cc1 26.3%, COc1cccc(=O)c2c(C)n(C)c(C)c12 -5%, Oc1ccc(C=Nc2cccc3ncccc23)c(O)c1 38.7%, CCS(=O)c1ccccc1C(=O)O (stereo not drawn) 9.5%, CC[n+]1c(/C=C/N(C)c2ccccc2)oc2ccc(F)cc21 26.2%, COc1ccc(NC(=O)CC2C(=O)N(CCc3ccccc3)C(=S)N2Cc2cccnc2)cc1 (stereo not drawn) -8.8%, CCN(CC)Cc1cc(C(C)=O)ccc1O -8.6%, CCn1cc(C(=O)NC(=S)Nc2cccc(O)c2)cn1 0.6%, O=C(COc1ccccc1)NCCSCc1ccco1 5.1%, CCOC(=O)C1=C(C)NC(C)=C(C(=O)OCC)C1C(=O)OCC(N)=O -7.6%, Cc1c(Br)c(=O)oc2c(Br)c(O)c(O)cc12 -33.8%, COc1ccc(NC(=S)NCCN2CCOCC2)cc1 -3.1%, c1ccc(-c2nc3ccccc3[nH]2)nc1 15.7%, CCN1C(=O)C(F)(CC)C(=O)c2ccccc21 (stereo not drawn) 4.2%, Cc1c(NC(=O)COc2cccc3c2OC(C)(C)C3)c(=O)n(-c2ccccc2)n1C -6.1%, O=C(OCC(=O)N1CCCCC1)c1ccccc1SCC(=O)N1CCCCC1 -4%, CC(C)(C)c1nn(-c2ccccc2)c2nc(Cl)c(C=O)cc12 -0.4%, CCOc1cc(N2CCOCC2)c(OCC)cc1NC(=O)c1nc2nc(C)cc(C)n2n1 14.6%, O=C(NC(=S)Nc1nc(-c2ccc(Cl)cc2)cs1)c1cccs1 -11.6%, Cc1ccc2[nH]c3c(c2c1)CCC3=O 15.5%, COc1cc(CN2CCN(C(=O)CC(C)C)CC2)cc(OC)c1OC -4.9%, CC(C)=CC(=O)N1CCCc2ccccc21 10.1%, Cc1ccc(-c2nc(C3CCCN(S(=O)(=O)c4ccc(C)cc4)C3)no2)cc1 (stereo not drawn) 5.6%, CN(C)CCCN(Cc1cc2cc3c(cc2[nH]c1=O)OCO3)C(=S)NCc1ccco1 30.6%, O=[N+]([O-])c1ccc(O)c(C=Nc2ccc3nc(-c4ccccc4)[nH]c3c2)c1 8.2%, CC(=O)Oc1ccc2c(C)cc(=O)oc2c1 2%, OCC[C@@H]1C[C@@H](O)[C@H](O)[C@]2(CCCCO2)O1 0.7%
